Structures are written as SMILES. Among all 310,000 compounds or so, about 18,000 (5.8%) were called active. Where a call stands in place of a potency, no number is given. Not shown: some 22% with an inconclusive outcome. The call rests on the fitted dose curve; in most records, active means well fitted inhibition curve with a large enough effect; inconclusive means small, poorly fitted or top-dose-only effect, or another doubt; inactive means no such curve, though single readings can be large or run the other way. The sample as a whole holds a higher share of actives than the screen did.
Potency means the concentration at half of the fitted maximal effect.

The assay in a line: Primary qHTS for delayed death inhibitors of the malarial parasite plastid, 48 hour incubation. Particulars: P. falciparum luciferase growth in erythrocytes; series mostly up to 28.7 µM. The essentials: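 Firefly luciferase activity from engineered P. falciparum reports growth; inhibitors lower the luminescent signal. Cultures contained 2% hematocrit erythrocytes at 0.1% final parasitemia.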
`O=C(Oc1cccc(C(=S)N2CCOCC2)c1)c1cccc(Cl)c1`: the Potency result was “inactive”.

Take `O=C(/C=C/c1cccs1)c1cc(Cl)ccc1OC(=O)N1CCOCC1`: the Potency was 10.4 µM (active).

As to `O=C(c1cccs1)N1CCN(C(=O)N2CCOCC2)CC1`, the Potency result was “inactive”.

On to `O=C(O)c1cccc(S(=O)(=O)N2CC=C(c3ccccc3)CC2)c1`, for which the Potency result is “inactive”.

For `CC(C)C[C@H](NC(=O)C1CCC(CNC(=O)[C@@H]2CCCN2C(=O)OC(C)(C)C)CC1)C(=O)O` (some centres not stated), the Potency result was “inactive”.

Turning to `Cc1ccccc1C(=O)N1CCC(C(=O)Oc2ccc(C#N)cc2)CC1`, the Potency result is “inactive”.

Take `Cc1cc(=O)oc2cc(OCCC[n+]3ccccc3)ccc12`: the Potency was 5.22 µM (active).

Consider `Cc1cc(=O)oc2ccc(OCC(=O)O)cc12`, for which the Potency entry is “inactive”.

For the molecule `COc1cccc(-c2nnc(SCCOc3ccc4c(C)cc(=O)oc4c3)o2)c1`, the Potency entry is “inactive”.

With `CC(O)c1nc2ccccc2n1Cc1ccc([N+](=O)[O-])cc1` (configuration not stated), the Potency result was “inactive”.

With `CCCn1c(C(Cc2ccccc2)NC(=O)COC)nc2ccccc21` (configuration not stated), the Potency result was “inactive”.

As for `CCCC(NC(=O)c1ccccc1)c1nc2ccccc2n1Cc1ccc(C(=O)OC)o1` (configuration not stated), the Potency is 13.1 µM (active).

Consider `Cn1ccnc1SCC(=O)Nc1ccc2c(c1)OCCO2`, for which the Potency result was “inactive”.

In the case of `CCN(CC(=O)Nc1ccccc1OC)C(=O)CC1CC2CCC1C2` (configuration not stated), the Potency entry was “inactive”.

Consider `N#C[C@]1(S(=O)(=O)c2ccccc2)C[C@@H]2ON=C(c3cccc(Br)c3)[C@@H]2C1`, for which the Potency entry is “inactive”.

In the case of `Cc1ccc(NC(=O)CNCc2ccccn2)cc1S(=O)(=O)N(C)C`, the Potency is 16.5 µM (active).

As to `Cc1ccc(NC(=O)c2cccs2)cc1S(=O)(=O)N(C)C`, the Potency result was “inactive”.

For the molecule `Cc1ccc(C(=O)Nc2ccc(C)c(S(=O)(=O)N(C)C)c2)s1`, the Potency result is “inactive”.

With `Cn1c(CCc2ccccc2)nnc1SCC(N)=O`, the Potency entry is “inactive”.

Regarding `COc1ccc(NC(=O)c2cccc3c2C(=O)N(CC2CCCO2)C3)cc1OC` (configuration not stated), the Potency entry was “inactive”.

As to `Oc1c(C(c2ccccn2)N2CCOCC2)ccc2cccnc12` (configuration not stated), the Potency was 9.28 µM (active).

As for `Cc1nc2sc(C(c3ccco3)N3CCOCC3)c(O)n2n1` (configuration not stated), the Potency result is “inactive”.

For `O=C(c1cccnc1NCc1ccccc1)N1CCOCC1`, the Potency entry is “inactive”.

Turning to `CCc1noc(C)c1C(=O)N1CCCSC1=Nc1ccccc1OC`, the Potency entry was “inactive”.

Regarding `Cc1c(C(=O)Nc2ccccn2)oc2ccc(Br)cc12`, the Potency entry was “inactive”.

Regarding `CC(C)c1ccc(C(=O)OC2CCOC2=O)cc1` (configuration not stated), the Potency result is “inactive”.

For `CCC(C)(C)NC(=O)CN(C(=O)CCC(=O)Nc1nccs1)c1ccc2c(c1)OCO2`, the Potency entry is “inactive”.

On to `COc1ccccc1C1SCCN1C(=O)c1ccc([N+](=O)[O-])cc1` (configuration not stated), for which the Potency entry was “inactive”.

Consider `COc1cc2c(cc1OC)C(c1cccc([N+](=O)[O-])c1)=NCC2`, for which the Potency entry is “inactive”.

Regarding `COc1ccc(C(=O)N2CCc3cc(OC)c(OC)cc3C2c2cccc([N+](=O)[O-])c2)cc1` (configuration not stated), the Potency is 6.57 µM (active).

As to `Cc1ccc(OCCNC(=O)CNC(=O)c2ccc(C)c(C)c2)cc1`, the Potency result was “inactive”.

Take `CN(C(=O)COC(=O)c1nc(Cl)ccc1Cl)C1CCS(=O)(=O)C1` (configuration not stated): the Potency entry was “inactive”.

Consider `COCCN1CCn2c(nc3cc(NS(C)(=O)=O)ccc32)C1`, for which the Potency result was “inactive”.

Consider `COc1ccc(CC2(CO)CCN(Cc3cnn(C)c3)CC2)cc1`, for which the Potency entry was “inactive”.

On to `CC(=O)c1cccc(CN2CCC(CO)(Cc3ccccc3)CC2)c1`, for which the Potency result was “inactive”.

With `COc1ccccc1/C=C/CN1CCC(CO)(Cc2ccccc2)CC1`, the Potency was 11.7 µM (active).

With `Cc1cc(C)n(CCNS(=O)(=O)c2ccc(Cl)cc2)n1`, the Potency result is “inactive”.

Consider `CC(=O)Nc1ccc(NS(=O)(=O)c2ccc3c(c2)NC(=O)CC(=O)N3)cc1`, for which the Potency entry was “inactive”.

On to `Cc1sc2ncn(CC(=O)NCCCC(=O)N(C)Cc3ccccc3)c(=O)c2c1C`, for which the Potency entry was “inactive”.

With `O=C(CN1CCN(c2nc(-c3ccccc3)cs2)CC1)NCc1ccc2c(c1)OCO2`, the Potency entry is “inactive”.

As to `CC1CCCC(C)N1C(=O)CN1CCN(c2nc(-c3ccc(F)cc3)cs2)CC1` (configuration not stated), the Potency was 11.7 µM (active).

On to `CCCc1cc(=O)[nH]c(SCC(=O)N2C(C)CCCC2C)n1` (configuration not stated), for which the Potency entry was “inactive”.

Consider `Cc1ccc(S(=O)Cc2ccc(C(=O)N3CCN(C4CCCCC4)CC3)o2)cc1` (configuration not stated), for which the Potency result is “inactive”.

Consider `O=C1C(=O)N(CCN2CCOCC2)C(c2cccc(Cl)c2)/C1=C(/O)c1ccc2c(c1)OCO2` (configuration not stated), for which the Potency entry is “inactive”.

`O=C(NCCCn1ccnc1)/C(=C\c1ccccc1F)NC(=O)c1ccccc1`: the Potency entry is “inactive”.

With `CC(Oc1ccccc1)C(=O)Nc1c2c(nn1-c1ccccc1)CS(=O)C2` (configuration not stated), the Potency result was “inactive”.

On to `O=C(Nc1sc2c(c1C(=O)O)CCC2)c1ccccc1F`, for which the Potency entry was “inactive”.

In the case of `C=CCn1c(=NC(=O)c2ccc(S(=O)(=O)N3CCCC3)cc2)sc2cc(NC(C)=O)ccc21`, the Potency was 1.85 µM (active).

As for `C=CCn1c(=NC(=O)c2cccs2)sc2cc(NC(C)=O)ccc21`, the Potency result was “inactive”.

`COc1cc(C(C)=O)ccc1OC(C)C(=O)Nc1ccc(S(=O)(=O)N2CCCC2)cc1` (configuration not stated): the Potency entry was “inactive”.

In the case of `CCOc1ccc(C(=O)Nc2ccc(S(=O)(=O)Nc3cc(C)on3)cc2)cc1`, the Potency entry was “inactive”.

Consider `COc1ccc(C)cc1NC(=O)CNCc1cccs1`, for which the Potency entry was “inactive”.

Consider `CCOC(=O)Nc1ccc(NC(=O)OCC)cc1`, for which the Potency result is “inactive”.

Turning to `C[C@H](NC(=O)OC(C)(C)C)c1nnc(SCC(=O)Nc2ccc(Br)cc2)o1`, the Potency result was “inactive”.

On to `CC(C)(C)OC(=O)Nc1ccc([C@@H](NC(=O)OC(C)(C)C)C(=O)OC(C)(C)C)cc1`, for which the Potency was 2.08 µM (active).

With `CN(Cc1ccccc1Cl)C(=O)C1CCC(=O)N(CCc2cccc(F)c2)C1` (configuration not stated), the Potency entry was “inactive”.

As to `CCOC(=O)C1=C(c2ccccc2)NC(=O)NC1c1cc(OC)c(OC)cc1OC` (configuration not stated), the Potency result is “inactive”.

`CC1=C(C(=O)OCC2CCCCC2)C(c2ccc(F)cc2)NC(=O)N1` (configuration not stated): the Potency entry was “inactive”.

For the molecule `CCOC(=O)C1=C(CNC2CCCCC2)NC(=O)NC1c1cc(C)ccc1C` (configuration not stated), the Potency is 10.4 µM (active).

For the molecule `Cc1ccc(S(=O)(=O)CC(=O)Nc2nnc(C)s2)cc1`, the Potency entry is “inactive”.

As for `CCCCCC(=O)NC(=S)NNC(=O)c1ccc([N+](=O)[O-])cc1`, the Potency entry is “inactive”.

`CC(C)CC(=O)NC(=S)NNC(=O)c1cccc([N+](=O)[O-])c1`: the Potency was 14.7 µM (active).

On to `O=C(NC(=S)NC1CCS(=O)(=O)C1)c1cccc([N+](=O)[O-])c1` (configuration not stated), for which the Potency entry is “inactive”.

Take `Cc1cc(C(=O)Nc2nnc(C3CC3)s2)c(C)s1`: the Potency result is “inactive”.

Regarding `O=C(CN1CCCCC1)Nc1ccccc1C(=O)NC1CC1`, the Potency entry was “inactive”.

Take `O=C(COc1ccccc1Cl)Nc1ccccc1C(=O)NC1CC1`: the Potency result was “inactive”.

Turning to `CC(NCC(=O)Nc1ccccc1C(=O)NC1CC1)c1ccccc1Cl` (configuration not stated), the Potency was 9.28 µM (active).

The record behind these values is PubChem BioAssay AID504832 (National Center for Advancing Translational Sciences (NCATS), 2011).
